Bounds are passed on as bounds.

For one test, the system named is T1, MEK1.
T1 construct: gene MAP2K1

The subject of a further test is T2, MEK2.
T2 construct: gene MAP2K2

The test system of the next test is T3, MEK6.
T3 construct: gene MAP2K6

Another test relates to T4, MINK.
T4 construct: gene MINK1

The next test deals with T5, MLK1.
T5 construct: gene MAP3K9

In another test the test system is T6, MRCKB.
T6 construct: gene CDC42BPB

The next test relates to T7, MST1.
T7 construct: gene STK4
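Note: kd values determined as follow-up on hits from a single-replicate KINOMEscan panel screen.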

As a reminder, the Kd is the concentration at which binding is half-saturated. A low value points to tighter binding. With `COc1cccc(NC(=O)NC2CCN(c3ccnc(Nc4ccc(F)cc4)n3)C2)c1` (stereo not drawn) [GSK1379721], the Kd in the test with MAP4K4 and in the test with MAP4K5 was more than 10 µM each time.

In the case of `COc1ccccc1CNC(=O)c1cc(C(=O)c2ccccc2C)c[nH]1` [GSK364507], in the test on MARK1, the Kd is more than 10 µM.

On to `Cc1ccc(NC(=O)Nc2cccc(Cl)c2)cc1-c1ccc(C(=O)Nc2ccncc2)cc1` [GSK1398468], for which the Kd with MEK1 and in the test on MYO3A was more than 10 µM in each case.

Molecule `Cc1cccc(-c2nc(Nc3cccc(C(N)=O)c3)c3ccccc3n2)n1` [GW876019] displayed a Kd in the test on MEK1 of more than 10 µM.

For `Fc1cc(Cl)ccc1Nc1ccnc2cc(-c3ccc(CN4CCCCC4)o3)ccc12` [GW560116], the dissociation constant (Kd) in the test on MEK2 is more than 10 µM.

As to `CCn1c(-c2ccccn2)nc2cnccc21` [SB-736398], the Kd in the test on MEK6 is more than 10 µM.

With `CCCc1ccc(S(=O)(=O)NC2CCN(c3ccnc(Nc4ccc(F)cc4)n3)C2)cc1` (stereo not drawn) [GSK1379715], in the test with MEK6, the Kd was more than 10 µM.

Molecule `Cc1ccc(-c2cc(-c3c[nH]nc3-c3ccccn3)ccn2)cc1` [GW684088] showed a Kd with MINK of 0.061 µM.

`Cc1ccc(NC(=O)Nc2cc(C(C)(C)C)nn2-c2ccccc2)cc1` [GSK1014915] returned a dissociation constant (Kd) in the test with MKNK2 of 0.37 µM.

As for `NC(=O)c1nnc2ccccc2c1N`, the Kd with MLK1 was more than 10 µM; in the test with NEK10 it was 0.43 µM.

In the case of `COc1ccc2nc(-c3cccc(C)n3)nc(Nc3ccncc3)c2c1` [GSK204919], the Kd in the test on MRCKB was found to be 0.52 µM.

Molecule `Cc1cccc(-c2nc(C)cc(Nc3ccncc3)n2)n1` [GSK257997] gave a Kd in the test on MRCKB of 0.58 µM.

In the case of `Fc1cc(Cl)ccc1Nc1ccnc2cc(I)ccc12` [GW551191], the Kd in the test with MST1R was more than 10 µM.

Turning to `O=C1NC(=O)C(N2CCc3ccccc32)=C1c1ccccc1Cl` [SB-373598], the Kd with MST1 was more than 10 µM.

`Nc1ncnc2[nH]c(-c3ccccc3)nc12` [AH5015] gave a Kd in the test with MST1 of more than 10 µM.

(Values after paper PMC5540273 (PLoS ONE, 2017).)
